For 34 compounds, outcome and AC50 results are on record in PubChem BioAssay (EPA / NIEHS).

The structures appear in SMILES notation. “And” between values parts separate entries of the source, which are not always exact repeats. Identical values can stand only once. The source made the active and inactive calls. Rule for the calls: active = hit-call score of the fitted dose curve at least 0.9, where 1 is the maximum; inactive = score below 0.9.

This assay can be described thus: CCTE_Shafer_MEA_acute_per_network_burst_electrodes_number_mean: CCTE's Neural Acute Assay for Mean Number of Electrodes in a Network Burst, Shafer Lab (AID 2284021).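 Note: curves fitted for decreases only so hits reduce electrodes per burst.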 On the procedure:
CCTE_Shafer_MEA_acute assay is conducted using Axion Biosystems 48 well microelectrode array (MEA) plates and Maestro recording system. Each well of the MEA plate contains a grid of 16 microelectrodes embedded in the culture surface. Electrically active cells, such as neurons, can be cultured over the electrodes, and electrical activity in these cells can be recorded extracellularly. The spontaneous firing of neurons is captured from each electrode on a microsecond timescale providing both temporally and spatially precise data. […] The CCTE_Shafer_MEA_acute assay uses primary cultures of rat cortical neurons. As these cultures mature over time, neural networks develop functional activity and form cohesive networks in which electrical activity can be highly coordinated. Baseline 40-minute recordings are made on days post-plating 13 or 15, followed by a secondary 40-minute recording after chemical exposure.CCTE_Shafer_MEA_acute_per_network_burst_electrodes_number_mean is a component of the CCTE_Shafer_MEA_acute assay. It measures the average number of electrodes with activity during a network burst (a temporally-clustered group of action potential firing across multiple electrodes) in a recording in a microelectrode array (MEA) using Axion Biosystems Maestro 768 channel amplifier with the AxIS adaptive spike detector. The recordings before and after chemical treatment are used to calculate a percent change in the mean number of electrodes participating in network bursts in each well.Data from the assay component CCTE_Shafer_MEA_acute_per_network_burst_electrodes_number_mean was analyzed into 1 assay endpoint. This assay endpoint, CCTE_Shafer_MEA_acute_per_network_burst_electrodes_number_mean, was analyzed in the negative analysis fitting direction relative to DMSO as the negative control and baseline of activity. Using a type of functional reporter, gain or loss-of-signal activity can be used to understand electrical activity.
Spontaneous activity in the cortical cultures was recorded using an Axion Biosystems Maestro 768 channel amplifier and Axion Integrated Studios (AxIS) v1.8 (or later) software. The amplifier recorded from all channels simultaneously (gain = 1200 x; sampling rate = 12.5 kHz/channel): raw signals were filtered with a Butterworth band-pass filter (300-5000 Hz), which filters out slower local field potentials leaving only fast potentials, i.e., "spikes", arising from extracellular currents associated with action potentials (Pine 2006; Wheeler and Nam 2011). On-line spike detection of filtered signals was conducted with the AxIS adaptive spike detector, using a threshold of 8x the root mean squared (rms) noise on each channel. Any electrodes with rms noise levels greater than 5 uV were grounded (e.g., no data were recorded). Once grounded, an electrode was grounded for the duration of the experiment. All recordings were conducted at 37 C. Wells were deemed usable if on the day of the exposure >/= 10 electrodes were active (defined as >/= 5 spikes/min). On DIV 13 or 15, a minimum of three wells from one cortical culture preparation were treated with each compound (0.03-40 uM). Prior to recording baseline activity, each mwMEA plate was placed in the Maestro at 37 C and allowed to sit for 20 min while firing rates stabilized. Baseline activity (40 min) was recorded before the addition of each compound. An additional 40 min of spontaneous activity was recorded in the presence of each compound. Changes in network parameters relative to baseline were assessed following compound treatment.
In the case of `N#CSCSC#N`, the compound was called inactive. Consider `CSC1=N[C@@](C)(c2ccccc2)C(=O)N1Nc1ccccc1`, for which the result was inactive.

In the case of `CNC(=O)ON=C(SC)C(=O)N(C)C`, the outcome was inactive. Consider `CC1=NNC(=O)N(/N=C/c2cccnc2)C1`, for which the call was inactive.

Take `CN(C)NC(=O)CCC(=O)O`: the call was inactive. For orientation: AC50 means the concentration at which the activity in the assay is half-maximal. Consider `CC[C@H](C)[C@H]1O[C@]2(C=C[C@@H]1C)C[C@@H]1C[C@@H](C/C=C(\C)[C@@H](O[C@H]3C[C@H](OC)[C@@H](O[C@H]4C[C@H](OC)[C@@H](NC)[C@H](C)O4)[C@H](C)O3)[C@@H](C)/C=C/C=C3\CO[C@@H]4[C@H](O)C(C)=C[C@@H](C(=O)O1)[C@]34O)O2`, for which the AC50 is 615 nM (active) and 8.88 µM (active). On to `FC(F)C(F)(F)OCC(Cn1cncn1)c1ccc(Cl)cc1Cl` (centres undefined), for which the compound was classed as inactive. Consider `CCOP(=S)(Oc1cnc(C(C)(C)C)nc1)OC(C)C` (centres undefined), for which the AC50 was 20 µM (active). With `CCOP(=O)(NC(C)C)Oc1ccc(SC)c(C)c1` (centres undefined), the outcome was inactive.

Turning to `COP(=O)(NC(C)=O)SC` (centres undefined), the compound was called inactive.

For the compound `CC(C)N(C(=O)SCC(Cl)=C(Cl)Cl)C(C)C`, the concentration at half-maximal activity (AC50) is 11.5 µM (active) and 5.51 µM (active). In the case of `C[Si](Cn1cncn1)(c1ccc(F)cc1)c1ccc(F)cc1`, the outcome was inactive. On the same count and under the same terms, then `COc1cc(OC)nc(Sc2cccc(Cl)c2C(=O)O)n1`, with “inactive”. Turning to `CON=C(C(=O)OC)c1ccccc1CON=C(C)c1cccc(C(F)(F)F)c1`, the AC50 was 13.5 µM (active). Still for that read-out and setting: then `CC(C)[C@H](C(=O)O[C@H](C#N)c1cccc(Oc2ccccc2)c1)c1ccc(Cl)cc1`, with 0.0691 µM (active); and `CCOP(=S)(OCC)SCCSCC`, with 2.98 µM (active). On to `O=C(O)c1cc(Oc2ccc(C(F)(F)F)cc2Cl)ccc1[N+](=O)[O-]`, for which the call was inactive. Consider `CC(=NC#N)N(C)Cc1ccc(Cl)nc1`, for which the result was inactive. Regarding `CC(C)=CC1C(C(=O)OCN2C(=O)C3=C(CCCC3)C2=O)C1(C)C` (centres undefined), the outcome was inactive. Turning to `CCc1cccc(C)c1N(C(=O)CCl)C(C)COC` (centres undefined), the AC50 was 5.76 µM (active). On to `CCCOCC(=Nc1ccc(Cl)cc1C(F)(F)F)n1ccnc1`, for which the compound was classed as inactive.

Consider `C[N+]1(C)CCCCC1`, for which the outcome was inactive. Still for that read-out and setting: in the case of `CN1COCN(Cc2cnc(Cl)s2)C1=N[N+](=O)[O-]` it was “inactive”. On to `O=[N+]([O-])c1cc(C(F)(F)F)c(Cl)c([N+](=O)[O-])c1Nc1ncc(C(F)(F)F)cc1Cl`, for which the concentration at half-maximal activity (AC50) is 0.481 µM (active). For the compound `CN(C)[C@@H]1C(=O)C(C(N)=O)=C(O)[C@@]2(O)C(=O)C3=C(O)c4c(O)cccc4[C@@](C)(O)[C@H]3[C@H](O)[C@@H]12`, the outcome was inactive.

As to `CCOP(=S)(OCC)Oc1ccc2c(C)c(Cl)c(=O)oc2c1`, the AC50 was 4.12 µM (active). Same read-out and setting: then `Nc1c(Cl)cc([N+](=O)[O-])cc1Cl`, with 20 µM (active). Turning to `Cc1ccn2nc(S(=O)(=O)Nc3c(F)cccc3F)nc2n1`, the compound was classed as inactive. As for `COP(=O)(OC)C(O)C(Cl)(Cl)Cl` (centres undefined), the outcome was inactive. Regarding `CCc1cnc(C2=NC(C)(C(C)C)C(=O)N2)c(C(=O)O)c1` (centres undefined), the result was inactive. Take `CC(COc1ccc(Oc2ccccc2)cc1)Oc1ccccn1` (centres undefined): the AC50 was 20 µM (active). Take `CCOC(=O)CC(SP(=O)(OC)OC)C(=O)OCC` (centres undefined): the outcome was inactive.

With `C#CCC1=C(C)C(OC(=O)C2C(C=C(C)C)C2(C)C)CC1=O` (centres undefined), the AC50 is 5.78 µM (active). As to `C=C(C)[C@H]1Cc2c(ccc3c2O[C@@H]2COc4cc(OC)c(OC)cc4[C@@H]2C3=O)O1`, the compound was called inactive.
